Assay outcomes: PubChem, National Center for Advancing Translational Sciences (NCATS)
RORgamma inh: blocks mouse ROR gamma transcriptional activity. AID 2551. Potency, µM (top dose mostly 53.6 µM), inactives show at the highest dose activity change, negative = inhibition, hits mostly inhibitors. Drosophila S2 Gal4-RORgamma UAS-luciferase reporter, 20 h. actives 5.4% (n = 310,000); note: % is set by controls: 0 for no effect and ±100 for the full control effect; nearly all actives have a fitted effect of over 60% in size
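Compounds are pin-transferred onto Drosophila Schneider cells expressing a copper-inducible Gal4–ROR gamma transactivation domain fusion. After 1 hr, copper sulfate is added to 700 uM final; luciferase is read 20 hr later.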
GLP-1R inv ag: GLP-1 receptor (human) inverse agonism | P43220 | HEK293 GLP-1R CRE-luciferase, luminescence, 24 h; GLP-1R form is constitutively active | Potency, µM (highest dose often 38.3 µM), for the others: at the top dose activity change, negative = inhibition, hits mostly inhibitors | actives 1.6% (n = 410,000); note: % is set by controls: 0 for no effect and ±100 for the full control effect; nearly all actives have a fitted effect of over 55% in size
Target sequence (P43220 whole entry, looked up): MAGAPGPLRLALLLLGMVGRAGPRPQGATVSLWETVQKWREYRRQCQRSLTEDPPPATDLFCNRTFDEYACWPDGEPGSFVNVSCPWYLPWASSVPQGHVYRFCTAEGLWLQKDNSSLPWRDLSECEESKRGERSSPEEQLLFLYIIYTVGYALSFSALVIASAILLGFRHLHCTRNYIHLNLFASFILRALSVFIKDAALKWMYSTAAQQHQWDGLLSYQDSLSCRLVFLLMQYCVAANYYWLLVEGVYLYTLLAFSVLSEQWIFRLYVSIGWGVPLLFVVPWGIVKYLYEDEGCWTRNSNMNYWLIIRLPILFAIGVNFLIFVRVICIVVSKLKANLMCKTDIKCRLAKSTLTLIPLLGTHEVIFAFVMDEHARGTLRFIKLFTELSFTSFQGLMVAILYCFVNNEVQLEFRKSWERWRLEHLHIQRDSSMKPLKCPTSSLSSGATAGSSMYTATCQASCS
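Stable HEK293 clone (constitutively active GLP-1R + cAMP-response luciferase); 200 cells/uL plated, 12 h pre-culture, compound 24 hr, 37 deg C/5% CO2; detection reagent 12 min RT; luminescence.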
Gal4-VP16 FLuc: inhibits Gal4-VP16 luciferase reporter, ROR gamma counter-screen. Drosophila S2 Gal4-VP16 UAS-luciferase, luminescence, 20 h. Potency, µM (highest dose often 53.6 µM), inactives show at the highest dose activity, negative = inhibition, most hits filed as inhibitors. actives 3.5% (n = 310,000);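 note: Gal4-VP16 expression switched on by copper sulfate through the metallothionein promoter; % is set by controls: 0 for no effect and ±100 for the full control effect; nearly all actives have a fitted effect of over 50% in size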
HEK293 tox: cytotoxic in the GLP-1 receptor inverse agonist counter-screen | Potency, µM (doses to about 38.3 µM), for inactives: at the top dose activity change, negative = inhibition, actives largely listed as inhibitors | HEK293 cAMP-luciferase reporter cells, luminescence, 24 h | actives 0.13% (n = 410,000) | AID 624418;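 note: loss of luciferase light is scored as toxicity; % is set by controls: 0 for no effect and ±100 for the full control effect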
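Seeding density was 200 cells/uL; after overnight-length (12 h) culture, 23 nL compounds went on for 24 h at 37 °C. Readout used a luciferase detection reagent, luminescence taken after 12 min at room temperature.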
GLP1R ag: GLP-1 receptor (human) agonism; P43220; HEK293 GLP-1R CRE-luciferase, luminescence, 4-6 h; cells express a hypersensitive GLP-1R form; Potency, µM (doses to about 45.6 µM), inactives show at the top dose activation, usual class: activators; actives 0.007% (n = 380,000); AID 624172; note: % of control where 0% means no effect
* = called active by the depositor; ? = inconclusive; nt = no result given; [ ] = remark or other dose. An excerpt weighted towards active compounds, which were near 5.9% of everything screened. Calls come from the whole dose curve; as a rule, active = well fitted curve in the direction sought with a large enough effect; inconclusive = small, poorly fitted or top-dose-only effect, or another doubt; inactive = no such curve, though single readings can be large; an effect the other way counts as inactive or inconclusive. Potency is the fitted concentration of half-maximal effect.

SMILES	RORgamma inh	GLP-1R inv ag	Gal4-VP16 FLuc	HEK293 tox	GLP1R ag
COc1cccc(/C=N/Nc2ccc(C(=O)O)cc2)c1O	0.0316µM*	?	?	-28.5%	-5.5%
Cc1cccc(C)c1NC(=S)NNc1ncc(C(F)(F)F)cc1Cl	7.94µM*	-28.0%	?	76.5%	11.4%
O=CN/C=C/c1cc(F)cc(F)c1F	3.5%	nt	-3.2%	nt	nt
CN=c1scc(C)n1/N=C/c1cc(Br)c(O)c(Br)c1	3.7%	61.8%	-0.4%	-8.8%	-1.3%
COc1ccc(OC)c(NC(=O)CN2C(=O)CCc3cc(S(=O)(=O)N4CCCCC4)ccc32)c1	nt	6.8%	nt	-3.2%	nt
COc1ccc(N=c2oc3ccc(OC)cc3cc2-c2nc3ccccc3[nH]2)cc1	10µM*	-12.3%	-6.6%	29.4%	2.1%
CCCC[C@@H](CNC)NC[C@H](NCCCCC1CCCCC1)C(C)C	15.8µM*	?	?	?	-2.1%
COc1cc(OC)cc(C(=O)NNC(=S)NCc2ccco2)c1	-40.9%	2.0%	-21.0%	-0.8%	12.9%
COc1ccc(CNC(=O)CCCN2C(=O)c3cccnc3Oc3ccc(Cl)cc32)cc1	nt	13.5%	nt	-13.2%	nt
C[C@@H]1CNCCN1S(=O)(=O)c1cccc2cnccc12	?	nt	25.1µM*	nt	nt
CC(C)(C)n1ncc2c(=O)n(Cc3c(F)cccc3Cl)cnc21	?	2.51µM*	-17.8%	-4.2%	12.5%
O=c1c(Cl)nc2cc(Cl)ccc2n1CCNc1ncc(C(F)(F)F)cc1Cl	11.2µM*	0.0%	5.01µM*	6.7%	-4.7%
COc1ccc(S(=O)(=O)Nc2cccc(-c3ccc(N4CCCCCC4)nn3)c2)cc1	nt	?	nt	-15.8%	nt
COc1ccc(-c2cnnc(CCCn3ccnc3-c3ccccc3)n2)cc1	-0.3%[10 µM]	nt	-4.2%[10 µM]	nt	nt
Cc1ccc(CNC(=O)C2CCN(c3nc4ccc(C)cc4[nH]3)CC2)cc1	nt	-20.0%	nt	-21.4%	nt
NC(=S)N/N=C1\CC(n2nnnc2-c2ccccc2Cl)C2COC1O2 (stereo not drawn)	11.2µM*	0.4%	?	1.3%	-1.3%
Cc1cccc(CSc2nnc(CCCCCNC(=O)OC(C)(C)C)o2)c1	?	7.08µM*	?	-1.4%	19.1%
COc1ccccc1N1CCN(Cc2ccc(O)c3ncccc23)CC1	0.501µM*	?	?	?	7.2%
CCc1ccccc1NS(=O)(=O)c1ccc(-c2coc(C)n2)cc1	nt	?	nt	3.6%	3.0%
Cc1ccc(C2CCN(C(=O)Nc3ccc(C)c(C)c3)C2)cc1 (stereo not drawn)	nt	11.0%	nt	2.7%	nt
COc1cccc(C(=O)CC2c3c(c(Br)c4c(c3OC)OCO4)CCN2C)c1 (stereo not drawn)	7.2%	nt	-12.1%	nt	nt
COC(=O)c1cc(CSC(=N)N)ccc1OCCC(C)C	?	10µM*	?	?	14.0%
COc1cccc(/C=N/NC(=S)Nc2cccc(S(=O)(=O)N(C)C)c2)c1	1.58µM*	?	4.47µM*	?	6.0%
CCCCCCCCCCCCC/C=C/C(O)C(COP(=O)(O)OCCN)NC(=O)CCCCCCCCCCCCCCCCC (stereo not drawn)	-12.7%	nt	-3.2%	nt	nt
COc1ccc(-c2cn3nc(N4CCCC(C(=O)Nc5ccccc5F)C4)sc3n2)cc1 (stereo not drawn)	nt	14.3%	nt	7.1%	nt
SMILES	RORgamma inh	GLP-1R inv ag	Gal4-VP16 FLuc	HEK293 tox	GLP1R ag
CCN1C(C)=C(C(=O)OC)C(c2ccccc2)N2C(=O)[C@@]3(C(=O)OC)O[C@@]12C1C(=O)N(C)C(=O)C13 (stereo partly drawn)	-6.5%[10 µM]	nt	-4.3%[10 µM]	nt	nt
COc1cccc(-c2nn(-c3ccccc3)cc2C(=O)n2nnc3ccccc32)c1	?	17.3%	4.0%	-8.7%	-0.2%
O=C(Nc1ccn(CCCN2CCN(Cc3cccc4ccccc34)CC2)c(=O)n1)OCc1ccccc1	nt	7.94µM*	nt	-6.5%	1.7%
CCCOc1ccc(S(=O)(=O)NCCCN2CCOCC2)c2ccccc12	10µM*	?	-26.6%	-27.9%	6.4%
O=C(Nc1cc(Cl)ccc1Cl)c1cc(S(=O)(=O)N2CCc3ccccc3C2)ccc1F	nt	12.0%	nt	6.6%	nt
Nc1nc(Cl)nc2c1ncn2C1CC(O)C(CO)O1 (stereo not drawn)	nt	5.62µM*	nt	-4.8%	19.1%
COc1cccc(C(=O)O/N=C(\N)c2ccncc2)c1OC	32.1%	0.6%	2.8%	-4.1%	6.3%
FC(F)(F)c1cccc(NC(=S)NCc2ccccc2)c1	4.47µM*	?	12.6µM*	?	-13.0%
CCc1ccc(OCc2n[nH]c(=S)n2Cc2ccccc2)cc1	-1.8%	?	-2.3%	-7.2%	14.2%
Cc1cc(Nc2ccccc2)nc(NCc2ccccc2)n1	2.82µM*	8.91µM*	11.2µM*	?	15.1%
CCc1ccc2c(c1)NC(c1cccnc1)=NC(c1ccc(C(C)(C)C)cc1)=N2	nt	?	nt	-20.0%	nt
COc1cc(C(=O)NC(C)CCc2ccccc2)cc(OC)c1OC (stereo not drawn)	-9.7%	3.1%	1.3%	-1.4%	-0.7%
Cc1ccc(C(=O)c2cn(Cc3cccc(F)c3)c3nc(C)ccc3c2=O)cc1	nt	?	nt	4.2%	-1.4%
N#C/C(=C/c1ccc(Sc2nc3ccccc3[nH]2)o1)c1cccc(Br)c1	?	10µM*	?	61.0%	-4.6%
Cc1cc(=O)n2[nH]cc(-c3ccccc3)c2n1	?	2.2%	?	-0.2%	-4.8%
Cc1ccc(NC(=S)c2nc3ccccc3[nH]2)cc1	3.16µM*	0.0%	7.94µM*	-2.6%	0.9%
S=c1[nH]nc(-c2ccccn2)n1/N=C/c1cccc2ccccc12	2.24µM*	40.5%	?	0.9%	-2.0%
CCC1=NN2C(=N)/C(=C\c3cccn3-c3ccc(C)c(C)c3)C(=O)N=C2S1	28.2µM*	?	-8.9%	?	4.8%
COC(=O)c1cc(C(=O)N2CCN(c3cccc(C)c3C)CC2)cc([N+](=O)[O-])c1	-1.0%	3.98µM*	-5.9%	?	11.3%
CC(=O)CC1(OC(C)=O)C(=O)N(C)c2ccccc21 (stereo not drawn)	6.31µM*	-22.5%	14.1µM*	-16.8%	-1.4%
CC(C)CNC(=S)Nc1ccc(Oc2ccccc2)cc1	3.55µM*	11.2µM*	3.98µM*	?	6.7%
N=c1n(CC(=O)c2cccc([N+](=O)[O-])c2)c2ccccc2n1Cc1ccccc1	7.08µM*	-14.5%	?	?	8.0%
CN(Cc1nc2ccccc2n1C)C(=O)c1ccco1	-25.2%	24.7%	-0.9%	4.1%	-4.1%
O=C(CSc1nccn1-c1ncc(C(F)(F)F)cc1Cl)c1ccc(Br)cc1	11.2µM*	-29.7%	?	24.1%	-4.0%
